# DRD3 agonist – qHTS of D3 Dopamine Receptor Agonist: qHTS. D3R DiscoveRx beta-arrestin cells, luminescence, 90 min. max activation, %. 410,000 tested, 0.58% active. AID 652048, 2013; in the data active means max activation above about 30%; further: 0% is about no effect
# Target sequence (P35462 whole entry, looked up): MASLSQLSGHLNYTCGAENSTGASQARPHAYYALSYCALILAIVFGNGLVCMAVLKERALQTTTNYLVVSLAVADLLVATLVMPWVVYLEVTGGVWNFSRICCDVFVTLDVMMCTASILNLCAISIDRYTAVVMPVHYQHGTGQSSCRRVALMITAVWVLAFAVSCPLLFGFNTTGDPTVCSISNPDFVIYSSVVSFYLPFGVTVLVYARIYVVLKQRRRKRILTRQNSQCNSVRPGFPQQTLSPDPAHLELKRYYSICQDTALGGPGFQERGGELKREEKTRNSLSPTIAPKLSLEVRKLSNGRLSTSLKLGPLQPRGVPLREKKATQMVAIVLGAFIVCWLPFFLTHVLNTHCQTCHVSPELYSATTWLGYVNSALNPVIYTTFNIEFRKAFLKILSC
#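 Agonist mode: compounds and dopamine controls were applied to plated cells for 90 min at 37 degrees C after an overnight attachment at 1500 cells/well. Luminescent read-out followed 30 - 60 minutes at room temperature with DiscoveRx detection reagent.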
# D3 antag – qHTS of D3 Dopamine Receptor Antagonist: qHTS. D3R cells, DiscoveRx beta-arrestin luminescence, antagonist mode; stronger effect = lower value. AID 652054, 2013. max response, negative = inhibition, %. 360,000 tested, 2.5% active. D(3) dopamine receptor (Homo sapiens), P35462; in the data active means max response below about -50%; inconclusive means no clear call, values can overlap the other calls; further: on the % scale 0 is the no-effect control and ±100 the full control effect
#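 Cells plated overnight at 1500 cells/well, then exposed to library compounds with dopamine controls for 90 minutes at 37 degrees C. DiscoveRx reagent added for 30–60 minutes at room temperature; luminescence read, quantitative HTS format.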
# IL-1B inflam inh – qHTS for Inhibitors of Inflammasome Signaling: IL-1-beta AlphaLISA Primary Screen; THP-1 LPS/ATP IL-1B secretion, AlphaLISA, 16 h; stronger effect = lower value; AID 743279, 2014; activity change, % at 57.5 µM; 360,000 tested, 4.7% active; in the data active means activity change below about -50%; inconclusive means mostly about -30% to -49%; further: on the % scale 0 is the no-effect control and ±100 the full control effect
#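 THP-1 cells pretreated 1 hr with compounds (up to 57.5 uM final), then stimulated with LPS (250 ng/mL final) plus ATP (1.25 mM final); secreted IL-1B measured by AlphaLISA after 16 hr, decreased signal indicating inhibition.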
# ClpP mod – qHTS Assay for Activators of ClpP. ATP-dependent Clp protease proteolytic subunit (Bacillus subtilis (strain 168)), P80244. purified B. subtilis ClpP, FRET peptide cleavage, 20 min. Potency, µM (highest dose often 57.5 µM), for the others: at the highest dose activity change, negative = active. 340,000 tested, 1.9% active. AID 651965, 2013; active means well fitted falling curve with a large enough effect; inconclusive means small, poorly fitted or top-dose-only effect; inactive means no such curve, though single readings can be large or run the other way; further: potency means the concentration at half of the fitted maximal effect; the source files actives as falling curves though it sought activators and does not explain the sign; nearly all actives have a fitted effect of over 65% in size
# Target sequence (P80244 whole entry, looked up): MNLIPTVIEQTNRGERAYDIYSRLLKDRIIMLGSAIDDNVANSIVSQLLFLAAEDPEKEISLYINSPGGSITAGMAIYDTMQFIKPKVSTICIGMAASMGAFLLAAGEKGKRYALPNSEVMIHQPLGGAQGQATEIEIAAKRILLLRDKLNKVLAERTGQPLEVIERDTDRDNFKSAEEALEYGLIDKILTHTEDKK
#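 FRET quenching reversal measured ClpP activation: 10 microg/mL B. subtilis ClpP at pH 8 with the FRET-FV decapeptide, read at 430 nm after 320 nm excitation. The 20-min minus 0-min signal was scaled between DMSO/no-enzyme wells and ADEP (5.8 microM final).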
# DT40 TDP1 no CPT – qHTS for Inhibitors of human tyrosyl-DNA phosphodiesterase 1 (TDP1): qHTS in cells in absence of CPT; DT40 Tdp1-/- hTDP1 cells, no CPT, ATP luminescence, 48 h; Potency, µM (top dose mostly 46.2 µM), without a hit: at the top dose activity change, negative = growth inhibition, hits mostly inhibitors; 420,000 tested, 15% active; AID 686978, 2013; further: potency means the concentration at half of the fitted maximal effect; on the % scale 0 is the no-effect control and ±100 the full control effect; nearly all actives have a fitted effect of over 55% in size
#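 Camptothecin absent (DMSO only). Human TDP1-complemented DT40 knockout cells, 400 cells/well, 37 °C for minimum 48 hr; ATP measured via CellTiter-Glo, 30 min dark incubation, luminescence.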
# TDP1 cell CPT – qHTS for Inhibitors of human tyrosyl-DNA phosphodiesterase 1 (TDP1): qHTS in cells in presence of CPT | chicken DT40 Tdp1-/-;hTDP1 cells + 20 nM CPT, ATP luminescence, 48 h | Potency, µM (highest dose often 46.2 µM), inactives show top-dose activity change, negative = growth inhibition, hits mostly inhibitors | 420,000 tested, 12% active | AID 686979, 2013; further: potency means the concentration at half of the fitted maximal effect; on the % scale 0 is the no-effect control and ±100 the full control effect; nearly all actives have a fitted effect of over 55% in size
#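 Cell growth measured by CellTiter-Glo luminescence after a minimum 48 h, 37 C compound exposure with 20 nM CPT in Tdp1-knockout DT40 cells stably expressing hTDP1, seeded 400/well; qHTS titration format.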
# An asterisk follows results filed as active; i = inactive; ? = inconclusive; . = no result shown. Most compounds without a hit are left out; they make up all but 21% or so of the library. Unless noted, the call rests on the fitted dose curve; in most records, active means well fitted inhibition curve with a large enough effect; inconclusive means small, poorly fitted or top-dose-only effect; inactive means flat fitted curve, though single readings scatter.
SMILES,DRD3 agonist,D3 antag,IL-1B inflam inh,ClpP mod,DT40 TDP1 no CPT,TDP1 cell CPT
CC(C)(C)OC(=O)C[C@H]1C/C=C\C[C@@H](CC(=O)N[C@@H](CO)Cc2ccccc2)C(=O)NC[C@H](c2ccccc2)OC1=O,-7.2,2.0,10.6,-0.8%,?,?
Cc1ccc(S(=O)(=O)N(C)C)cc1NC(=O)c1cc(C(C)(C)C)nn1Cc1ccccc1,4.4,26.8,-10.7,-5.3%,?,23.1µM*
COC(=O)c1c(N2C(=O)CC(Sc3ccccc3C(=O)O)C2=O)sc(C)c1C (configuration not stated),-0.3,-3.1,-7.7,.,?,?
CC(C)Cc1ccc(CN2CCCC(NC(=O)c3cccc(-n4cnnc4)c3)C2)cc1 (configuration not stated),-8.2,-6.3,-50.6*,-2.5%,23.1µM*,20.6µM*
O=[N+]([O-])c1ccccc1S(=O)(=O)N1CCN(C2CCCC2)CC1,-26.8,-59.0*,0.0,-4.7%,-2.3%,-3.7%
Cc1ccc(-c2ccc(CN3C(CC(C)C)C(=O)N(Cc4cn(Cc5ccco5)nn4)CCS3(=O)=O)cc2)cc1 (configuration not stated),6.3,19.6,-16.4,-1.2%,?,4.3%
O=c1c2c3c(sc2n(CCN2CCCCC2)c(=O)n1Cc1ccco1)CCCCC3,-46.0,-92.8*,-20.2,-3.5%,17.8µM*,12.6µM*
COc1cc(C(=O)N/N=C(\C)c2ccc(NC(=O)Cc3ccccc3)cc2)ccc1O,-3.7,1.3,-6.4,0.1%,-3.1%,-22.9%
O=C(c1ccc(OC2CCN(CCCc3ccccc3)CC2)cc1)N1CCCC1,-11.8,?,-24.7,-2.2%,-6.8%,-28.5%
COc1ccc2c(c1)-c1nc(NC(=O)c3cc(OC)c(OC)c(OC)c3)sc1CC2,9.0,.,.,?,18.4µM*,?
CCN(CC)c1ccc(S(=O)(=O)N2CCOCC2)cc1NC(=O)CN1CCc2ccccc2C1,-6.1,-11.1,-110.5*,.,7.31µM*,4.61µM*
O=C(NCCS(=O)(=O)N1CCN(c2ccccc2)CC1)C1CCCC1,-1.0,-2.1,-3.6,.,?,-19.8%
C=CC(=O)Nc1ccc(Nc2nc(NC3CCC(N(C)C)CC3)nc3c2ncn3C(C)C)cc1 (configuration not stated),9.2,28.4,-108.8*,-0.2%,0.411µM*,0.326µM*
Cc1cc(OCC(=O)N2CCCCCC2)ccc1[N+](=O)[O-],6.9,7.6,1.5,46.8%,?,?
c1ccc(-c2cccc(N3CC[C@@]4(CCCNC4)C3)c2)cc1,.,.,.,.,6.51µM*,8.2µM*
Cc1ccccc1-c1nc(S(=O)(=O)c2ccccc2)c(N2CCCC2)o1,-3.2,16.8,1.1,-28.2%,?,?
Cc1nc2c(-c3ccccc3)c(C)nn2c(N)c1-c1ccccc1,-2.0,0.0,-18.1,?,29.1µM*,20.6µM*
CC(C)N(C(=O)CSc1nn2c(=O)c(C(C)(C)C)nnc2s1)c1ccccc1,0.2,-21.7,-50.0*,-3.9%,?,20.6µM*
CCCNC(=O)c1ccccc1NS(=O)(=O)c1ccc(OC)c(OC)c1,-7.3,-21.7,2.5,31.6µM*,1.5%,2.0%
CCCCCCC1CCC(C(=O)NC(C(=O)O)C(C)C)CC1 (configuration not stated),3.7,.,.,-2.4%,-28.6%,-29.5%
c1ccc2c(c1)CC/C2=N/Nc1nc2ccccc2[nH]1,-10.5,-7.8,-107.8*,.,18.4µM*,?
CCOc1ccc(NC(=O)Cn2cc(C(=O)CC)c3ccccc32)cc1,-0.1,1.6,14.6,-1.6%,25.9µM*,13µM*
C=CCOc1c(Br)cc(CNc2ccc3[nH]c(=O)[nH]c3c2)cc1OCC,-0.8,-0.2,.,.,?,?
BrC(=C\c1ccccc1)/C=N/Nc1nc2ccccc2[nH]1,-13.7,-13.5,-28.6,-17.9%,?,18.4µM*
CCC(NC(=O)Nc1ccc(OC)c(OC)c1)c1c(-n2cccc2)sc2c1CCN(C)C2 (configuration not stated),8.5,.,.,-1.8%,?,?
SMILES,DRD3 agonist,D3 antag,IL-1B inflam inh,ClpP mod,DT40 TDP1 no CPT,TDP1 cell CPT
Cc1cccc(N2CCN(C(=O)CCC(=O)N3CC(C)Oc4ccc(C)cc43)CC2C)c1 (configuration not stated),1.7,14.6,-25.6,-2.3%,?,16.4µM*
CCOC(=O)N1CCC(NC(=O)c2ccc(CO)c(C(=O)NC3CCN(C(=O)OCC)CC3)c2)CC1,-0.7,18.5,11.6,0.0%,4.0%,-4.2%
CN(C)c1ccc(C(CNC(=O)c2ccc(C(C)(C)C)cc2)N2CCOCC2)cc1 (configuration not stated),-5.0,.,.,-0.9%,20.6µM*,16.4µM*
Cc1ccc(S(=O)(=O)N(C)Cc2ccc(C(=O)NN=C(CC(C)C)CC(C)C)cc2)cc1,2.7,-27.5,-27.4,0.8%,23.1µM*,?
C[N+]1(CC(=O)c2ccc(Oc3ccccc3)cc2)CCOCC1,.,.,.,1.0%,?,?
Cc1ccc2c(c1)nnn2C1CCN(CC(=O)N2c3ccccc3CC2C)CC1 (configuration not stated),-8.8,-70.2*,-15.2,-7.2%,?,?
O=C(Nc1cccc(Cl)c1N1CCCC1)c1ccc([N+](=O)[O-])o1,8.4,-11.9,-83.7*,-3.8%,-26.9%,-29.5%
CC(=O)N1N=C(c2ccc(Br)cc2)OC1(C)CC(=O)Nc1ccccc1 (configuration not stated),-11.5,-13.8,?,25.1µM*,?,-18.4%
COc1ccc(CCNCC(=O)Nc2ccc(C)c(S(=O)(=O)N(C)C)c2)cc1,-19.9,-52.0*,-75.7*,.,4.61µM*,-29.7%
c1ccc(-c2nc(N3CCCCCC3)nc(-n3ccnc3)n2)cc1,-1.1,-12.0,-2.8,0.0%,?,?
CCCN(CCC)Cc1c(C(=O)N/N=C/C(C)=C\c2ccco2)nnn1-c1nonc1N,14.8,29.8,-59.9*,.,16.4µM*,20.6µM*
Cc1cc(C(=O)NCC2CCC3(CCN(Cc4cccc(F)c4F)CC3)O2)n(C)n1 (configuration not stated),.,.,.,.,11.6µM*,20.6µM*
